High-throughput results from PubChem.
This is a sample that favours compounds with a hit; in the whole collection about 6.5% have one here.
Vaccinia mCherry: vaccinia inhibition (mCherry reporter) | Vaccinia virus mCherry reporter infection, fluorescence | hit rate 0.63% among 310,000 | Potency, µM (titrated, usually from 36.5 µM), for inactives: at the top dose activity change, negative = inhibition, most hits filed as inhibitors; calls by dose curve; tested in A549 cells; also: potency is read from the fitted curve at half-maximal effect; nearly all actives have a fitted effect of over 35% in size
MARV entry inh: blocks Marburg virus binding to or entry into cells; Marburg virus pseudotyped entry inhibition, cell reporter; Potency, µM (doses to about 37.8 µM), inactives show top-dose activity change, negative = inhibition, usual class: inhibitors; hit rate 1.8% among 300,000; AID 540276; calls by dose curve; tested in HEK293 cells; also: potency is read from the fitted curve at half-maximal effect
VACV Venus inh: vaccinia inhibition (Venus reporter). Vaccinia virus Venus reporter expression, fluorescence. Potency, µM (series often up to 36.5 µM), without a hit: at the highest dose activity change, negative = inhibition, hits mostly inhibitors. AID 720580. hit rate 0.46% among 330,000; calls by dose curve; tested in A549 cells; also: potency is read from the fitted curve at half-maximal effect; nearly all actives have a fitted effect of over 30% in size
Lassa entry inh: inhibitors of Lassa virus binding or cell entry. Lassa virus pseudotype entry inhibition, cell reporter. hit rate 1.2% among 300,000. Potency, µM (titrated, usually from 37.9 µM), without a hit: at the top dose activity change, negative = inhibition, usual class: inhibitors; calls by dose curve; tested in HEK293 cells; also: potency is read from the fitted curve at half-maximal effect; nearly all actives have a fitted effect of over 50% in size
FMDV inh: foot and mouth disease virus antiviral activity | FMDV antiviral cell-based qHTS | Potency, µM (titrated, usually from 57.9 µM), without a hit: at the top dose activity change, negative = inhibition, usual class: inhibitors | hit rate 1.2% among 410,000 | AID 1159524; calls by dose curve; tested in HEK293T cells; also: read-out not given here; potency is read from the fitted curve at half-maximal effect; nearly all actives have a fitted effect of over 45% in size
HCMV inh: blocks human cytomegalovirus replication; HFF cells, HCMV-luciferase reporter, 72 h; stronger effect = lower value; activity change, negative = inhibition, % at 57.5 µM; hit rate 4.5% among 410,000; AID 1259415; in the data active = activity change below about -60%; inconclusive = no clear call, values can overlap the other calls; inactive = above about -39%
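Compounds were evaluated in HFFs infected with an HCMV luciferase reporter virus (MOI 1 PFU/cell). Luciferase in lysates collected 72 h post infection served as the replication measure.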
* marks the source's active call; other numbers are inactive results; ? = inconclusive; . = no result given; [ ] = dose if it differs, or a comment. % is scaled to controls: 0 for no effect and ±100 for the full control effect.

SMILES	Vaccinia mCherry	MARV entry inh	VACV Venus inh	Lassa entry inh	FMDV inh	HCMV inh
O=C(Nc1nc2n(n1)C(c1ccccc1)C=C(c1ccccc1)N2)c1ccccc1 (stereo unspecified)	-26.7%	-5.9%[46.1 µM]	-11.7%	11.5%[46.1 µM]	-22.7%	-12.7
CCCCc1ccc(S(=O)(=O)N[C@H]2CC[C@@]34CCCN3C(=O)CCC[C@H]4[C@H]2C)cc1	.	.	.	.	.	-0.7
COC(=O)c1ccccc1C(=O)N1CCOc2ccc(CN3CCN(c4ccccn4)CC3)cc2C1	-3.8%	.	-7.2%	.	-14.7%	.
O=C(C1CCCO1)N1CCN(C(=S)Nc2ccc(Cl)c(Cl)c2)CC1 (stereo unspecified)	?	?	-29.5%	10µM*	54.5%	-10.1
N#CC(C#N)=C1C=CC=CN1/C(=C\c1ccco1)C(=O)c1ccc(-c2ccccc2)cc1	?	15.8µM*	-15.4%	?	14.1µM*	-101.4*
Cc1nc(Sc2ccc(Br)cc2)c(C#N)c(C)c1[N+](=O)[O-]	-14.3%	?	-29.2%	?	20µM*	-77.2*
Cc1c(C(=O)OCC(C)C)[nH]c2c1C(=O)CC(c1ccco1)C2 (stereo unspecified)	?	?	?	?	0.0%	-76.7*
c1cnc(N2CCN(c3ncnc4c3oc3ccccc34)CC2)nc1	.	-6.9%	.	.	.	.
CCOC(=O)COc1ccc2nsnc2c1	.	20.3%[46.1 µM]	?	8.6%	-14.5%	70.1
COC[C@H]1OC(=O)c2coc3c2[C@@]1(C)C1=C(C3=O)[C@H]2CCC(=O)[C@@]2(C)C[C@H]1OC(C)=O	.	0.0447µM*	.	.	.	.
CCN(c1cccc(C)c1)S(=O)(=O)c1nnc(NC(=O)C2CCCCC2)s1	-4.7%	.	-0.4%	-2.7%[46.1 µM]	-11.0%	1.3
COc1ccc(NC(=O)c2ccc(-c3ccc(-c4noc(C)n4)cc3C)cc2)cc1N1CCN(C)CC1	-14.1%	2.51µM*	?	?	-8.2%	-20.1
CC(C)c1ccc2c(c1)C(N1CCNCC1)Cc1ccc(F)cc1S2 (stereo unspecified)	11.2µM*	?	?	?	-4.6%	-98.5*
Clc1ccc(CN2C3=NCCCN3c3ccccc32)cc1Cl	-0.8%	?	-20.6%	?	-23.8%	-83.7*
COc1ccccc1CNc1nc2nc(C)c(Cl)c(C)n2n1	-14.0%	?	-5.9%	16.7%[46.1 µM]	0.0%	6.0
Oc1c(C(c2ccc(Cl)cc2)N2CCCC2)cc(Cl)c2cccnc12 (stereo unspecified)	12.6µM*	.	?	.	-27.8%	?
COc1ccc(NC(=O)CSc2oc(-c3ccco3)nc2S(=O)(=O)c2ccc(Br)cc2)c(OC)c1	-9.1%	0.7%[46.1 µM]	-4.7%	5.7%[46.1 µM]	-7.6%	2.0
CCOC(=O)c1c(Nc2ccc(OC)cc2)nnc(-c2ccccc2)c1-c1ccccc1	-14.7%	-2.5%[46.1 µM]	-16.1%	?	?	-20.0
O=C(/C=C/c1ccc(Cl)cc1)c1ccc([N+](=O)[O-])o1	8.91µM*	.	10µM*	.	?	-77.6*
CC(=NNc1nc2ccccc2s1)c1ccncn1	2.82µM*	?	?	?	0.0%	-100.4*
CCOc1ccccc1NC(=O)CCCc1nc2ccccc2c(=O)[nH]1	.	16.0%	.	3.0%	3.1%	-86.5*
O=C1C(c2cc(=O)c3ccccc3[nH]2)=C(O)c2ccccc21	?	5.62µM*	?	?	-12.3%	12.7
COc1cc(NC(=O)c2c3c(nc4ccccc24)CCC3)cc(OC)c1	.	?	.	-3.8%	-19.3%	-101.9*
COc1cc2nc(NC3CCN(C)CC3)nc(N3CCCN(C)CC3)c2cc1OC	-11.4%	.	-26.9%	.	.	.
Cn1c2ccccc2c2cc(C(=O)N3CCOc4ccc(C(C)(O)CCn5cccn5)cc4C3)ccc21 (stereo unspecified)	-12.6%	.	-13.3%	.	-10.2%	.
